TROY signal inh: blocks TROY-dependent signaling in reporter cells. Q293 LMP1-TROYcd NF-kB luciferase reporter, 4 h. inhibition, % at 10 µM. 360,000 tested, 0.98% active;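 active = compounds whose plate-normalised and pattern-corrected inhibition of the luciferase reporter signal at the single screening dose is 50% or more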
LGR2 inh: blocks bursicon-induced cAMP signaling via Drosophila LGR2 | AID 720647 | HEK293 LGR2, CRE-luciferase, bursicon-stimulated, 4 h | inhibition, % at 9.99 µM | 380,000 tested, 0.35% active;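 active = drop in luminescence signal, shown as inhibition above about 50% in the replicate tests, limit read from the data, passing the limit was not always enough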;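 note: agonist challenge used bursicon conditioned medium at about half maximal strength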
TWEAK Fn14 block: blocks TWEAK-Fn14 interaction in a reporter cell assay; TWEAK-stimulated Fn14 reporter cells, luciferase luminescence, 8 h; 360,000 tested, 2% active; AID 1159606; inhibition, % at 10 µM; in the data active = inhibition above about 50%
EWS-Fli inh: EWS/Fli transcriptional activity inhibition. AID 651661. inhibition, % at 12.6 µM. A673 NR0B1-luciferase reporter, viability-normalised. 350,000 tested, 0.67% active;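 active = mean inhibition of at least 50% after viability correction, with every replicate also passing that limit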;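 note: firefly luciferase signal divided by Alamar Blue viability fluorescence both relative to DMSO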
EBV LMP1 NFkB: reduces LMP1-driven NF-kappaB luciferase signal; 350,000 tested, 0.69% active; LMP1-induced NF-kappaB luciferase reporter cells, luminescence; inhibition, % at 12.5 µM; in the data active = inhibition above about 41%;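 note: 0% = neutral control wells and 100% = reference inhibitor control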
PAX8 reporter: lowers PAX8-driven luciferase in RMG-I cells; AID 652154; 360,000 tested, 1.2% active; RMG-I TPO-luciferase reporter, SteadyGlo, 24 h; inhibition, % at 12.6 µM;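 active = mean replicate inhibition at least 60% with every replicate also reaching 60%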;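 note: luciferase light reporting Pax8 driven TPO promoter activity; plate controls were median of neutral control wells for no effect and mitoxantrone controls for full effect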
Active calls of the source: *; ? = inconclusive; . = no result shown; ! = not confirmed by another sample. Rows were chosen to be rich in hits. Some 3.1% of all compounds tested hit in one or more screens of this group.

SMILES | TROY signal inh | LGR2 inh | TWEAK Fn14 block | EWS-Fli inh | EBV LMP1 NFkB | PAX8 reporter
C[C@@H]1CCCCO[C@H](CN(C)S(=O)(=O)c2ccc(Cl)cc2)[C@@H](C)CN([C@@H](C)CO)C(=O)c2cc(NS(=O)(=O)c3ccc(Cl)cc3)ccc2O1 | . | 15 | . | -24 | . | 68*
CCN(CC(=O)Nc1ccc(NC(C)=O)cc1)C(=O)c1cccnc1Sc1ccc(C)c(C)c1 | -8 | 5 | -14 | -17 | 41* | 19
Clc1ccc(/C=C/c2nc3ccccc3[nH]2)c(Cl)c1 | 48 | . | 64* | . | 10 | .
C[C@H]1CN([C@@H](C)CO)C(=O)Cc2cc(NC(=O)NC3CCCCC3)ccc2O[C@H]1CN(C)S(C)(=O)=O | . | 6 | . | 3 | . | 1
COc1ccc(C#Cc2cnc3c(c2)C(=O)N([C@@H](C)CO)C[C@H](C)[C@H](CN(C)C(=O)CC2CC2)O3)cc1 | . | 4 | . | -9 | . | -6
O=C(O)c1[nH]c2ccc(Cl)cc2c1CC(=O)N1CCN(C(=O)c2ccco2)CC1 | -1 | . | -7 | . | 3 | .
CCOC(=O)N(O)c1ccc(C=Cc2ccccc2)cc1 | 24 | 67* | 20 | -63 | 86* | -71
COc1ccccc1Cc1c(-c2ccco2)nc2c(C)cc(Br)cn12 | 10 | . | 69* | . | . | .
CCC(=O)Nc1ccc2c(c1)C(=O)N(C)[C@@H]1CC[C@@H](CC(=O)N3CCc4ccccc4C3)O[C@H]1CO2 | . | 12 | . | -8 | . | -12
Cc1cc2nnc(SCC(=O)NCc3cccs3)n2c2ccccc12 | 3 | . | 24 | . | 11 | .
CCN1[C@@H]2c3ccc(-c4cccc(F)c4)c(=O)n3C[C@H]1[C@H](CO)[C@H]2C(=O)NCC1CC1 | . | 2 | . | 3 | . | .
CCS(=O)(=O)N1CC2(CN(Cc3ccc(F)cc3)[C@H](CO)c3c2c2ccc(OC)cc2n3C)C1 | . | 5 | . | 2 | . | .
Cc1nn(Cc2ccc(Cl)cc2)c(C)c1NC(=O)c1noc2c1CCc1ccccc1-2 | 57* | 3 | 69* | -7 | 6 | 10
C[C@H]1CN([C@@H](C)CO)C(=O)c2c(c3ccccc3n2C)-c2ccccc2CO[C@H]1CN(C)S(=O)(=O)c1ccc([N+](=O)[O-])cc1 | . | -1 | . | 8 | . | 91*
CC(=O)c1ccccc1NC(=O)c1ccc2c(c1)NC(=O)C(C)S2 (stereo unspecified) | -16 | -29 | -5 | -90 | -35 | -80
C[C@@H](NC(=O)[C@@H]1[C@@H](CO)[C@@H]2Cn3c(cccc3=O)[C@@H]2N1S(C)(=O)=O)c1ccccc1 | . | -7 | . | -13 | . | -9
COC(=O)c1nn(-c2nc(-c3ccc(OC)c(OC)c3)cc(C(F)(F)F)n2)cc1[N+](=O)[O-] | -17 | -5 | -34 | -2 | 6 | 1
Oc1cccc(C=Nc2cccc3ccccc23)c1O | 61* | -3 | 101* | 26 | -12 | ?
O=C(Nc1ccc(Cl)c(Cl)c1)N[C@H]1CC[C@@H](CCn2cc(C3CCCCC3)nn2)O[C@H]1CO | . | 5 | . | -3 | . | -1
O=C(N[C@H]1CC[C@H](CC(=O)N2CCc3ccccc3C2)O[C@@H]1CO)C1CC1 | . | -6 | . | 2 | . | -2
NC(=S)NN=Cc1nccc2c(C(F)(F)F)cccc12 | 13 | 16 | 12 | 10 | 62* | 73*
O=C(C=Cc1cccc(O)c1)c1ccccc1O | -16 | -17 | 65* | -14 | 19 | -52
Cc1ccc(N/C(N)=N/c2nc3c(c(=O)[nH]2)CCCC3)c(C)c1 | 4 | -1 | 19 | . | -5 | .
CN(C(=O)CCN1C(=O)/C(=C/c2ccc(F)cc2)SC1=S)C1CCS(=O)(=O)C1 (stereo unspecified) | -9 | 16 | -4 | -20 | 9 | -1
C(=C\c1ccc(C2[C@@H]3CN(Cc4ccc5c(c4)OCO5)C[C@H]2N3)cc1)/c1ccccc1 (stereo partly specified) | . | -18 | . | -11 | . | 81*!
SMILES | TROY signal inh | LGR2 inh | TWEAK Fn14 block | EWS-Fli inh | EBV LMP1 NFkB | PAX8 reporter
Cc1ccc(S(=O)(=O)N2CCN(C(=O)CSc3nnc(C)c(=O)[nH]3)CC2)cc1 | 1 | . | -7 | . | 1 | -6
C=CCn1c(C)cc(C(=O)COc2ccc(C)nc2[N+](=O)[O-])c1C | 13 | 7 | 65* | . | 24 | -33
COc1ccc(-c2cnc3c(c2)C(=O)N([C@H](C)CO)C[C@@H](C)[C@H](CN(C)C(=O)C2CCCCC2)O3)cc1 | . | -15 | . | -14 | . | 0
CC=Cc1ccc2n(c1=O)C[C@H]1[C@H](CO)[C@@H](C(=O)NCc3ccc4c(c3)OCO4)[C@@H]2N1C(=O)C1CC1 (mixture of isomers) | . | 8 | . | 2 | . | -14
Nc1nc(CCl)nc(Nc2ccccc2)n1 | -3 | 1 | 13 | 34 | -14 | 88*
C[C@H]1C[C@H]2[C@@H]3CCC4=CC(=O)C=C[C@]4(C)[C@@]3(F)[C@@H](O)C[C@]2(C)[C@@]1(O)C(=O)CO | 27 | 14 | -17 | -5 | 45* | -23
Cc1noc(C)c1NC(=O)N(C)C[C@H]1Oc2c(NC(=O)Nc3ccc4c(c3)OCO4)cccc2C(=O)N([C@H](C)CO)C[C@H]1C | . | 7 | . | -9 | . | .
CCC(=O)N(C)C[C@@H]1Oc2cc(C#CCN(C)C)ccc2S(=O)(=O)N([C@@H](C)CO)C[C@@H]1C | . | 4 | . | -5 | . | .
CS(=O)(=O)N(CCc1ccccc1)CC(=O)N1CCN(c2ccccc2F)CC1 | -14 | . | 84* | . | -13 | .
CCCn1c(/N=C/c2cc(OC)ccc2O)nc2ccccc21 | 2 | . | 12 | . | -18 | .
CO[C@@H]1CN(C)C(=O)c2ccc(NC(=O)NC(C)C)cc2OC[C@H](C)N(CC2CC2)C[C@@H]1C | . | 10 | . | -7 | . | 0
CCSCCc1nnc(NC(=O)Nc2cccc(C(F)(F)F)c2)s1 | 63* | 28 | 64* | 24 | 5 | 106*
COc1ccc(S(=O)(=O)Nc2cccc3c2O[C@@H](CN(C)Cc2ccccc2)[C@H](C)CN([C@H](C)CO)C3=O)cc1 | . | -27 | . | 5 | . | 3
C[C@@H]1CN([C@H](C)CO)C(=O)Cc2cc(NC(=O)Nc3ccccc3)ccc2O[C@H]1CN(C)C(=O)Nc1ccc(F)cc1 | . | -15 | . | 0 | . | .
COc1ccc2c3c([nH]c2c1)[C@H](CO)N(C(=O)c1ccccc1)CC31CCN(C(=O)NC(C)C)CC1 | . | -11 | . | 3 | . | .
CCc1cc(C(=O)N/N=C/c2ccc(O)cc2O)c2ccccc2n1 | 21 | 34 | -21 | . | 11 | 67*
Cc1ccc(S(=O)(=O)N(C)C[C@@H]2OCCCC[C@H](C)Oc3ccc(NC(=O)Nc4ccc(C(F)(F)F)cc4)cc3C(=O)N([C@@H](C)CO)C[C@@H]2C)cc1 | . | 7 | . | 6 | . | 42
COc1ccc(Nc2nc(-c3c(C)nc4ncccn34)cs2)cc1 | -2 | . | 3 | 44 | 34 | 48
Cc1ccc(/C=N/Nc2nc3ccccc3s2)o1 | 28 | 19 | 60* | . | -30 | -64

High-throughput results from PubChem.
